The supplement of paper PMC9844399
“And” between values parts separate entries of the source, which are not always exact repeats. Equal values may be shown once. Where a name gives a salt, the structure may show the parent alone. Values without a mark were called inactive.

Test system: HeLa
Assay: MALAT1 nuclear FISH intensity, robust Z-score vs DMSO; higher = more nuclear MALAT1 lncRNA, active = -3 or less
Details: 10 µM; 6 h
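Also: High-content confocal imaging of branched-DNA amplified FISH in 384-well plates, Hoechst-defined nuclei, score is well value minus plate DMSO median over DMSO robust SD, four wells per compound.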

Compound	MALAT1 nuclear FISH intensity
COC(=O)C[C@H](NC(=O)[C@H](C)NC(=O)[C@@H](NC(=O)OCc1ccccc1)C(C)C)C(=O)CF	1.72 and -0.23
NC(=S)c1ccccc1 [Thiobenzamide]	-1.8
CC(C)OC(=O)CCC/C=C\C[C@@H]1[C@@H](/C=C/[C@@H](O)COc2cccc(C(F)(F)F)c2)[C@H](O)C[C@@H]1O [Travoprost]	2.32
C[C@@H]1NC(=O)[C@@H](N)CNC(=O)[C@H](C2CCNC(=N)N2)NC(=O)/C(=C/NC(N)=O)NC(=O)[C@H](CNC(=O)CC(N)CCCN)NC1=O.N=C1NCC[C@H]([C@@H]2NC(=O)/C(=C/NC(N)=O)NC(=O)[C@H](CNC(=O)C[C@@H](N)CCCN)NC(=O)[C@H](CO)NC(=O)[C@@H](N)CNC2=O)N1 [Capreomycin Disulfate]	0.502
NCCc1ccc(O)c(O)c1	-0.825
CCOc1ccccc1OCCN[C@H](C)Cc1ccc(OC)c(S(N)(=O)=O)c1	-1.94
CCCCc1oc2ccccc2c1C(=O)c1cc(I)c(OCCN(CC)CC)c(I)c1 [Amiodarone hydrochloride]	-0.769
COc1ccc(C[C@@H]2c3cc(OC)c(OC)cc3CC[N@+]2(C)CCC(=O)OCCCCCOC(=O)CC[N@@+]2(C)CCc3cc(OC)c(OC)cc3[C@H]2Cc2ccc(OC)c(OC)c2)cc1OC [Cisatracurium Besylate]	-0.762
COc1cc(Br)c(Nc2nc(-c3c(C)nc4ncccn34)cs2)c(Br)c1	4.09
CCOC(=O)c1ncn2c1CN(C)C(=O)c1cc(F)ccc1-2 [Flumazenil]	1.22
CCCCCCCCCCCCCCC[C@@H](O)[C@@H](N)CO [Dihydrosphingosine]	0.974
COc1cc2nc(N3CCN(C(=O)c4ccco4)CC3)nc(N)c2cc1OC	0.606
CCCCC[C@H](O)/C=C/[C@H]1[C@H](O)CC(=O)[C@@H]1C/C=C\CCCC(=O)O [Dinoprostone]	0.586
O=C(O)c1cc(/N=N/c2ccc(S(=O)(=O)Nc3ccccn3)cc2)ccc1O [Sulfasalazine]	-1.12
CC(C)(O/N=C(\C(=O)N[C@@H]1C(=O)N2C(C(=O)[O-])=C(C[n+]3ccccc3)CS[C@H]12)c1csc(N)n1)C(=O)O [Ceftazidime]	-0.344
O=c1oc2ccccc2c(O)c1Cc1c(O)c2ccccc2oc1=O [Dicumarol]	-1.34
C[C@@H](O)[C@H]1C(=O)N2C(C(=O)O)=C(S[C@@H]3CN[C@H](CNS(N)(=O)=O)C3)[C@H](C)[C@H]12 [Doripenem]	-0.886
O=Cc1c2[nH]c3ccccc3c2cc2[nH]c3ccccc3c12 [6-Formylindolo [3,2-B] carbazole]	-0.828
CCCCC/C=C\C/C=C\C/C=C\CC1OC1CCCC(=O)O (centres undefined) [5,6-Epoxyeicosatrienoic acid]	-0.739
OCCOCCN1CCN(C2=Nc3ccccc3Sc3ccccc32)CC1 [Quetiapine Fumarate]	-0.38

Compound	MALAT1 nuclear FISH intensity
CC(=O)N(O)CCCCCNC(=O)CCC(=O)N(O)CCCCCNC(=O)CCC(=O)N(O)CCCCCN [Deferoxamine Mesylate]	-1.42
CO[C@@]12[C@H](COC(N)=O)C3=C(C(=O)C(C)=C(N)C3=O)N1C[C@@H]1N[C@@H]12 [Mitomycin C from Streptomyces caespitosus]	-0.11
NCCc1c[nH]cn1 [Histamine]	-0.47
O=NN(CCCl)C(=O)NC1CCCCC1 [Lomustine]	-0.711
N[C@@H](CC(=O)N1CCn2c(nnc2C(F)(F)F)C1)Cc1cc(F)c(F)cc1F [Sitagliptin Phosphate]	-0.472
c1ccc2c(Cc3c[nH]c4ccccc34)c[nH]c2c1 [Diidolylmethane]	1.47
CC(=O)N[C@@H](CC(C)C)C(=O)N[C@@H](CC(C)C)C(=O)N[C@H](C=O)CCCNC(=N)N [Leupeptin]	-1.26
CC(=Cc1ccc(C(=O)O)cc1)c1ccc2c(c1)C(C)(C)CCC2(C)C	-0.412
Fc1ccc(CNc2ncnc3ccc(F)cc23)cc1 [Spautin-1]	-1.16
CN1CC2c3ccccc3Oc3ccc(Cl)cc3C2C1 (centres undefined) [Asenapine Maleate]	-1.04
O=C(O)c1cccnc1 [Niacin (Known As Vitamin B3, Nicotinic Acid And Vitamin Pp)]	-1.05
CN(Cc1ccc(C(C)(C)C)cc1)Cc1cccc2ccccc12	0.581
CC(C)(C)NCC(O)COc1cccc2c1CC(O)C(O)C2 (centres undefined) [Nadolol]	-1.32
NNC(=O)c1ccncc1 [Isoniazid]	-0.86
Cc1[nH]c(=O)c(C#N)cc1-c1ccncc1 [Milrinone]	-0.618
C[C@]12C=CC(=O)N[C@@H]1CC[C@@H]1[C@@H]2CC[C@]2(C)[C@@H](C(=O)Nc3cc(C(F)(F)F)ccc3C(F)(F)F)CC[C@@H]12 [Dutasteride]	-0.729
CCCC(CCC)C(=O)O [Valproic Acid]	-0.016
Nc1nc(NC2CC2)c2ncn([C@H]3C=C[C@@H](CO)C3)c2n1 [Abacavir Sulfate]	0.552
Cc1ccc(NC(=O)c2ccc(CN3CCN(C)CC3)cc2)cc1Nc1nccc(-c2cccnc2)n1 [Imatinib mesylate]	0.735
